# Laboratory results taken from the supplement of paper PMC6607015.
# Counter-ions that a name gives are not always drawn.
# How the values were obtained:
# Settings in all cases: compound concentration in added solution (µM; 5 µl added to 20 µl cells): 10; 18 h
# A431 [1] = experiment: LBPA endosome anti-LBPA integrated intensity (sum per cell), Z-score; higher = more LBPA staining
# Outline: (§1)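 HeLa MZ or A431 cells were plated at 3,500 per well in 20 µl over 5 µl of 10 µM compound solution in duplicate 384-well imaging plates and fixed in 4% PFA after 18 h. Staining used the 6C4 anti-LBPA antibody, filipin, propidium iodide and CellTracker green, with four 20× images captured per well. MetaXpress segmentation measured integrated LBPA or filipin intensity per cell, across the whole cell or inside LBPA endosomes, and AcuityXpress normalised these into Z-scores.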
# HeLa MZ [2] = experiment: as above
# Outline: as §1
# A431 [3] = experiment: whole-cell filipin (free cholesterol) integrated intensity, Z-score; higher = more cholesterol staining
# Outline: as §1
# HeLa MZ [4] = experiment: as above
# Outline: as §1
# A431 [5] = experiment: filipin (cholesterol) integrated intensity within LBPA endosomes, Z-score; higher = more cholesterol in LBPA endosomes
# Outline: as §1
# HeLa MZ [6] = experiment: as above
# Outline: as §1
SMILES,LBPA endosome anti-LBPA integrated intensity (z-score) (A431 [1]),LBPA endosome anti-LBPA integrated intensity (z-score) (HeLa MZ [2]),whole-cell filipin (z-score) (A431 [3]),whole-cell filipin (z-score) (HeLa MZ [4]),filipin (z-score) (A431 [5]),filipin (z-score) (HeLa MZ [6])
C[N+]1(C)CCOC(O)(c2ccc(-c3ccc(C4(O)C[N+](C)(C)CCO4)cc3)cc2)C1 (configuration not stated) [Hemicholinium bromide],-0.629,-1.27,-0.551,-0.638,-0.55,-0.667
CN1C[C@H](C(=O)N[C@]2(C)O[C@@]3(O)[C@@H]4CCCN4C(=O)[C@H](Cc4ccccc4)N3C2=O)C[C@@H]2c3cccc4[nH]cc(c34)C[C@H]21 [Dihydroergotamine tartrate],2.74,2.55,1.06,0.225,1.48,1.1
COc1ccc(CN2CCNCC2)c(OC)c1OC [Trimetazidine dihydrochloride],-0.479,0.3,-0.53,-0.184,-0.484,-0.365
NCCC(O)C(=O)NC1CC(N)C(OC2OC(CN)C(O)[C@H](O)[C@@H]2N)[C@H](OC2O[C@H](CO)[C@@H](O)[C@@H]2O)[C@@H]1O (some centres not stated) [Butirosin disulfate salt],-0.571,-0.99,-0.257,0.609,-0.399,-0.239
O=C(O)CCCc1ccc(N(CCCl)CCCl)cc1 [Chlorambucil],-0.184,1.86,1.33,2.72,-0.393,-0.471
CN1[C@@H]2CC[C@H]1C[C@@H](OC(=O)[C@H](CO)c1ccccc1)C2 [Hyoscyamine (L)],-0.717,-1.24,-0.954,-0.599,-0.664,-0.33
C(#CCN1CCCC1)CN1CCCC1 [Tremorine dihydrochloride],-0.282,0.485,-0.922,-0.198,-0.368,0.452
CN(C)C(=O)Oc1cccc([N+](C)(C)C)c1 [Neostigmine bromide],-0.478,-0.496,-0.63,-0.608,-0.499,-0.715
"NCC(O)c1ccc(O)cc1 (racemic) [(+,-)-Octopamine hydrochloride]",-0.262,0.0629,-0.464,-0.485,-0.407,-0.291
C=CCN1CC[C@]23c4c5ccc(O)c4O[C@H]2C(=O)CC[C@@]3(O)[C@H]1C5 [Naloxone hydrochloride],-0.497,-0.128,-0.72,-1.07,-0.454,-0.503
CC(C)(N)Cc1ccccc1 [Phentermine hydrochloride],-0.333,0.854,0.392,0.563,-0.29,-0.0575
C=C1C[C@@H]2[C@H](CC[C@]3(C)C(=O)CC[C@@H]23)[C@@]2(C)C=CC(=O)C=C12 [Exemestane],-0.59,0.401,-0.0622,-0.2,-0.537,-0.552
CC(=O)OC1CN2CCC1CC2 (configuration not stated) [Aceclidine Hydrochloride],-0.622,-1.07,-0.642,0.0664,-0.61,-0.54
CCC1(CC)C(=O)C=CNC1=O [Pyrithyldione],-0.626,-1.42,-0.51,-0.44,-0.527,-0.593
Cc1cccc(C)c1NC1=NCCCS1 [Xylazine],-0.493,0.606,-0.691,-0.725,-0.524,-0.0906
CCCN1C[C@H](CSC)C[C@@H]2c3cccc4[nH]cc(c34)C[C@H]21 [Pergolide mesylate],2.35,1.89,-0.261,-0.788,0.495,0.499
CCN(C(C)=O)c1cccc(-c2ccnc3c(C#N)cnn23)c1 [Zaleplon],-0.486,-0.0487,-0.573,-0.909,-0.493,-0.507
CC(C)(C)NCC(O)c1ccccc1Cl (configuration not stated) [Tulobuterol],-0.101,1.38,0.203,0.36,-0.334,-0.0322
COc1cccc(C2(O)CCCCC2CN(C)C)c1 (configuration not stated) [Tramadol hydrochloride],-0.437,0.543,-0.062,-0.487,-0.403,-0.176
"CNCC(O)c1ccc(O)cc1 (racemic) [(+,-)-Synephrine]",-0.271,-0.444,0.673,-0.00115,-0.481,-0.576
C[C@]12CC[C@@H](O)C[C@H]1CC[C@@H]1[C@@H]2CC[C@]2(C)C(=O)CC[C@@H]12 [3-alpha-Hydroxy-5-beta-androstan-17-one],-0.153,1.16,0.209,0.519,-0.175,-0.161
CCC1(c2cccc(O)c2)CCCCN(C)C1 (configuration not stated) [Meptazinol hydrochloride],-0.527,-0.173,0.166,-0.306,-0.402,-0.0124
C[C@@H]1CN([C@H]2CC[C@](C#N)(c3ccc(F)cc3)CC2)CC[C@]1(C(=O)O)c1ccccc1 [Levocabastine hydrochloride],-0.412,-0.243,-0.194,-0.189,-0.388,-0.461
C[C@]12CC[C@@H](O)C[C@@H]1CC[C@@H]1[C@@H]2CC[C@]2(C)C(=O)CC[C@@H]12 [Androsterone],-0.387,-0.552,-0.613,-0.395,-0.241,-0.291
c1ccc2c(c1)OCC(C1=NCCN1)O2 (configuration not stated) [Idazoxan hydrochloride],-0.313,0.376,-0.115,-0.982,-0.462,-0.278

SMILES,LBPA endosome anti-LBPA integrated intensity (z-score) (A431 [1]),LBPA endosome anti-LBPA integrated intensity (z-score) (HeLa MZ [2]),whole-cell filipin (z-score) (A431 [3]),whole-cell filipin (z-score) (HeLa MZ [4]),filipin (z-score) (A431 [5]),filipin (z-score) (HeLa MZ [6])
CCN(C)C(=O)Oc1cccc([C@H](C)N(C)C)c1 [Rivastigmine],-0.438,-0.457,0.162,1.82,-0.375,-0.164
"NCC(CC(=O)O)c1ccc(Cl)cc1 (racemic) [Baclofen (R,S)]",-0.529,-1.07,-1.03,-0.783,-0.513,-0.613
NC(=O)CN1CCCC1=O [Piracetam],-0.558,-0.0728,-0.653,-0.301,-0.56,-0.514
"CN1CCC2(C)c3cc(O)ccc3N(C)C12 (single isomer, unassigned; (-)) [(-)-Eseroline fumarate salt]",-0.298,0.682,0.444,-0.261,-0.415,-0.33
CN(C)C(=O)Oc1cc(OC(=O)N(C)C)cc(C(O)CNC(C)(C)C)c1 (configuration not stated) [Bambuterol hydrochloride],-0.585,-0.352,-0.328,-0.434,-0.64,-0.586
C[N+]1([O-])[C@@H]2C[C@@H](OC(=O)[C@H](CO)c3ccccc3)C[C@H]1[C@@H]1O[C@@H]12 (some centres not stated) [Scopolamin-N-oxide hydrobromide],-0.692,-1.8,-1.01,-0.711,-0.67,-0.618
Oc1cc(Cl)ccc1Oc1ccc(Cl)cc1Cl [Triclosan],-0.463,0.177,-0.0345,3.99,-0.336,-0.129
COc1ccc(CCN2CCC(Nc3nc4ccccc4n3Cc3ccc(F)cc3)CC2)cc1 [Astemizole],–,-0.627,–,-1.11,–,2.12
CC[C@@]1([C@@H]2O[C@@H]([C@H]3O[C@@](O)(CO)[C@H](C)C[C@@H]3C)C[C@@H]2C)CC[C@H]([C@]2(C)CC[C@]3(C[C@H](O)[C@@H](C)[C@@H]([C@@H](C)[C@@H](OC)[C@H](C)C(=O)O)O3)O2)O1 [Monensin sodium salt],–,-0.505,–,-1.99,–,0.206
CC(NC(C)(C)C)C(=O)c1cccc(Cl)c1 (configuration not stated) [Bupropion hydrochloride],-0.577,-0.652,-0.448,-0.134,-0.453,-0.438
Fc1ccc(C(OCCN2CCN(CCCc3ccccc3)CC2)c2ccc(F)cc2)cc1,3.21,–,1.65,–,2.65,–
"CCC1(c2ccc(N)cc2)CCC(=O)NC1=O (configuration not stated) [Glutethimide, para-amino]",-0.66,-1.41,-1.07,-1,-0.544,-0.691
C[C@]12CCC(=O)C(O)=C1CC[C@@H]1[C@@H]2CC[C@]2(C)C(=O)CC[C@@H]12 [Formestane],1.1,1.9,2.53,2.23,2.1,1.15
CC[N+]1(C)CCCC(OC(=O)C(O)(c2ccccc2)c2ccccc2)C1 (configuration not stated) [Pipenzolate bromide],-0.28,0.585,-0.135,0.198,-0.297,-0.211
O=[N+]([O-])c1cc([As](=O)(O)O)ccc1O [Roxarsone],-0.422,-1.01,0.39,0.562,-0.281,-0.327
CC(=O)OCC(=O)[C@H]1CC[C@H]2[C@@H]3CC[C@H]4C[C@H](O)CC[C@]4(C)[C@H]3C(=O)C[C@]12C [Alfadolone acetate],0.719,1.43,0.996,0.815,0.478,0.736
NCCc1c[nH]c2ccc(O)cc12 [Serotonin hydrochloride],-0.716,-1.58,-1.04,-1.21,-0.627,-0.624
O=[N+]([O-])O[C@@H]1CO[C@H]2[C@@H]1OC[C@@H]2O [Isosorbide mononitrate],-0.416,-0.118,0.0855,-0.408,-0.35,-0.464
CC(=O)O[C@H]1C[C@@H]2CC[C@@H]3[C@H](CC[C@@]4(C)[C@H]3C[C@H]([N+]3(C)CCCCC3)[C@@H]4OC(C)=O)[C@@]2(C)C[C@@H]1[N+]1(C)CCCCC1 [Pancuronium bromide],-0.551,-0.744,0.0171,-0.166,-0.527,-0.532
CC(O)(CS(=O)(=O)c1ccc(F)cc1)C(=O)Nc1ccc(C#N)c(C(F)(F)F)c1 (configuration not stated) [Bicalutamide],-0.376,-0.104,-0.0253,0.26,-0.405,-0.188
CC(Cc1ccccc1)NCCC(c1ccccc1)c1ccccc1 (configuration not stated) [Prenylamine lactate],–,1.19,–,1.27,–,2.44
C[N+]12CCC(CC1)C(OC(=O)C(O)(c1ccccc1)c1ccccc1)C2 (configuration not stated) [Clidinium bromide],-0.478,-0.195,-0.441,-0.644,-0.455,-0.364
COc1ccc(OC)c(C(O)C(C)N)c1 (configuration not stated) [Methoxamine hydrochloride],-0.442,0.415,-0.614,-0.834,-0.515,-0.513
CCN[C@@H](C)Cc1cccc(C(F)(F)F)c1 [Dexfenfluramine hydrochloride],-0.18,-0.965,-0.95,-0.721,-0.444,-0.703
